According to article PMC7819943, “Rice protein-binding microarrays: a tool to detect cis-acting elements near promoter regions in rice”:
The full ranking holds about 68,000 sequences; the median of “fluorescence intensity (a.u.)” is about 9,100, and the highest 2% start at about 16,000. Shown is part of a subset that was picked to be rich in the highest values.

The sequences below were run against OsWRKY34 (Oryza sativa, UniProt Q0JBA9 1-250) (assay: protein-binding microarray (RPBM); PBS, 2% BSA, 51.3 ng/ul salmon testes DNA, 50 uM zinc acetate, 200 nM TF, 25 C, 1 h; high values mean tight binding). Conditions: protein: recombinant; tags: N-terminal polyhistidine and DsRed monomer fusion (pET32a); label: CyDye5-dUTP incorporated in the synthesized complementary strand; 3' TTTTT single-stranded linker to array surface; dsDNA, one strand shown.
Sequence of OsWRKY34 (Q0JBA9 entry or part of it): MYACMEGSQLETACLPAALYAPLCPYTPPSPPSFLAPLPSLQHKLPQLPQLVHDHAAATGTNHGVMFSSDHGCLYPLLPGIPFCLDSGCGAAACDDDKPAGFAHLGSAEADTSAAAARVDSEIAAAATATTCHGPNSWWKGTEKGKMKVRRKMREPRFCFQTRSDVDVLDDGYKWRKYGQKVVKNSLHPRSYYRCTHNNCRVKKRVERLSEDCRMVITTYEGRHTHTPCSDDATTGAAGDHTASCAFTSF
Method in brief: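 Binding signal is reported as fluorescence intensity per feature (arbitrary units) from an Axon 4000B scanner. Incubation used 200 nM of each Ni–NTA-purified, N-terminally polyhistidine- and DsRed-fused transcription factor from E. coli BL21-CodonPlus on a double-stranded custom Agilent array for 1 h at 25 °C, with 50 µM zinc acetate in the buffer, followed by washing.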
For “TTTATTCTCTGTTCCTCTTTTTTTCATATTCGTTTTTCACCGGAGTCACCTAGTGCAG”, the binding signal was 13200 fluorescence intensity (a.u.). In the case of “CATGCCAGGTGTTGGGCCTCATCGTCGGCCGCTTAGTATCCGGAGTCACCTAGTGCAG”, the binding signal is reported as 8380 fluorescence intensity (a.u.). “ACATTGTTCTCTCTTTTACGGCCTTTTTTTTTTCTGAATTCGGAGTCACCTAGTGCAG” was tested, and the binding signal was 17900 fluorescence intensity (a.u.). For “GGAGAAAAAGGGGAGGGAGGGAGATGATGACGTGTAGGGGCGGAGTCACCTAGTGCAG”, the binding signal was 8550 fluorescence intensity (a.u.). For “TATTTTCGTCCGGTTTTTTCCACTCACCAGTCACCACCCCCGGAGTCACCTAGTGCAG”, the binding signal was 8490 fluorescence intensity (a.u.). For “GCTTGCAGGGCTTGGTTGTTTCTTCTTCCGTTTTTTTTTACGGAGTCACCTAGTGCAG”, the binding signal was 13600 fluorescence intensity (a.u.). For “CCGCACCTCTCTCTACACGCACGCGTCTCTCCCATCTCCCCGGAGTCACCTAGTGCAG”, the binding signal was 9030 fluorescence intensity (a.u.). For “GGGCGCCGGTATGCTTCTTCCATTCCACCTATGTGTTTCTCGGAGTCACCTAGTGCAG”, the binding signal was 9490 fluorescence intensity (a.u.). “GTTCAGTCACTCGCACGCTCGCTCGATCACCCGGCCGCCGCGGAGTCACCTAGTGCAG” was tested, and the binding signal was 10200 fluorescence intensity (a.u.). In the case of “GCTGCCCCTTGTACTTACTTCTATCATCTTTCTTCCCACACGGAGTCACCTAGTGCAG”, the binding signal is reported as 8880 fluorescence intensity (a.u.). For “TACGGGTTAGGGTTTGGGGTTGGGGTCAAGGTAGGAGGGGCGGAGTCACCTAGTGCAG”, the binding signal was 22500 fluorescence intensity (a.u.). “AGTCCGTGCTGCAGATCTGCTCTTTTCTCTTCGTTTAACTCGGAGTCACCTAGTGCAG” was tested, and the binding signal was 10300 fluorescence intensity (a.u.). In the case of “CCTATGAAGAAACTTACGCTGACGGCTGACCTAAACGTGCCGGAGTCACCTAGTGCAG”, the binding signal is reported as 11000 fluorescence intensity (a.u.). With “CGTAGTAATGTCTGAATTCACCGCCTTAATCCTGTCACGACGGAGTCACCTAGTGCAG” the binding signal was 8450 fluorescence intensity (a.u.). “TAATACTCCTACTATGGACTTGTTCTCCGTGTTGCTTATTCGGAGTCACCTAGTGCAG” was tested, and the binding signal was 10200 fluorescence intensity (a.u.). In the case of “TATTTGTCATTCGCTGTCTATGACATATGAGCCCTCATGTCGGAGTCACCTAGTGCAG”, the binding signal is reported as 8280 fluorescence intensity (a.u.). For “AAATTAAATTTAAAAATTTAAATTTTGACTTTTTCTTGACCGGAGTCACCTAGTGCAG”, the binding signal was 8250 fluorescence intensity (a.u.). With “TCATAATGCATCAATCTATTACTTTAGCTATCTATTTATACGGAGTCACCTAGTGCAG” the binding signal was 9530 fluorescence intensity (a.u.). In the case of “ATCCTGATCAGATTCTGAACTCCTTTTCTCTCTGCGCCCACGGAGTCACCTAGTGCAG”, the binding signal is reported as 8480 fluorescence intensity (a.u.). In the case of “ATAATAGGGTTATTCATAATATGGCAGGGTTTTTGGTTAGCGGAGTCACCTAGTGCAG”, the binding signal is reported as 10300 fluorescence intensity (a.u.). With “ACAACTCACTCTCTTCATTTTCCATTCTCGTGCTTTTCAACGGAGTCACCTAGTGCAG” the binding signal was 16600 fluorescence intensity (a.u.). With “ATCAACCAGTAATCAATTGACCAAGCGGTTCTTGCGCCTACGGAGTCACCTAGTGCAG” the binding signal was 9780 fluorescence intensity (a.u.). “AATCTCCGTGGCGAGGGTGGGGTCGGAGGTGGTCATGTCGCGGAGTCACCTAGTGCAG” was tested, and the binding signal was 9290 fluorescence intensity (a.u.). In the case of “AATGTATGACGCCGTTGACTTTTTGACCAACGTTTGACTACGGAGTCACCTAGTGCAG”, the binding signal is reported as 36100 fluorescence intensity (a.u.). With “ATATTTGACCGTTTGTCTTTTTCAAAAACTTTTGTGAAATCGGAGTCACCTAGTGCAG” the binding signal was 9920 fluorescence intensity (a.u.). In the case of “TATCGTCCGGTGCTCCTCGTCCATGTCAACAGCTACCATACGGAGTCACCTAGTGCAG”, the binding signal is reported as 9850 fluorescence intensity (a.u.). “TCTCCAGCTTTTTTCTGTTCCTCTGGTCTTGATTCTTGAACGGAGTCACCTAGTGCAG” was tested, and the binding signal was 18200 fluorescence intensity (a.u.). For “CTAGTGAGGGGCGGGCGGGCGGGCAAGGGGAGCGGATGGGCGGAGTCACCTAGTGCAG”, the binding signal was 19100 fluorescence intensity (a.u.). With “TTAGGATACATGGGAATTTTAGTGGGGATAGGATGGGGAACGGAGTCACCTAGTGCAG” the binding signal was 8520 fluorescence intensity (a.u.). For “ATATTATAAGTTGTTTTGACTTTTTGCTAGTCAAACTTATCGGAGTCACCTAGTGCAG”, the binding signal was 14200 fluorescence intensity (a.u.). “CGCCGGTTGCTTCCATATACTCTGCTCCTTTTTTTTCTATCGGAGTCACCTAGTGCAG” was tested, and the binding signal was 9240 fluorescence intensity (a.u.). “TTTCATTTTTTTTTACCACCTCACCTTCTGTGTTTCTTTTCGGAGTCACCTAGTGCAG” was tested, and the binding signal was 9040 fluorescence intensity (a.u.). With “ATTGATTGATTGGTTGGTTGGTTGGTTGGGTTGATCGATGCGGAGTCACCTAGTGCAG” the binding signal was 20300 fluorescence intensity (a.u.). With “GGTGTCTTGATTGATATGATTTAAATTATTCTTGGTCTTGCGGAGTCACCTAGTGCAG” the binding signal was 9570 fluorescence intensity (a.u.). In the case of “CCATGCTCGCGGCGTTTACTTTCCTCACTATTTTTTAGATCGGAGTCACCTAGTGCAG”, the binding signal is reported as 9410 fluorescence intensity (a.u.). With “CCGCGGTGGGGCATGGTGGTGAGGTGGGAGGGAGGGAGCTCGGAGTCACCTAGTGCAG” the binding signal was 17100 fluorescence intensity (a.u.). In the case of “ATCTTCCCTTACAGTGACATCCTTTGTTCTTGCCGTCTCTCGGAGTCACCTAGTGCAG”, the binding signal is reported as 17600 fluorescence intensity (a.u.). With “GGCTGCCTGTGCATGGGAGGCGATGTGAGGGTGGGCAGGGCGGAGTCACCTAGTGCAG” the binding signal was 9440 fluorescence intensity (a.u.). In the case of “ACTCCTCTTCTCTTCATTTTCTTCTTCCCCTGTGCTTCTCCGGAGTCACCTAGTGCAG”, the binding signal is reported as 10900 fluorescence intensity (a.u.). For “TCAGTGGACTCGGTTCTGTTTTTTTGTCACTCCACTGGCACGGAGTCACCTAGTGCAG”, the binding signal was 9610 fluorescence intensity (a.u.). For “TCATTCTTTTTCTCAATGTACTTGGATTTTTTTCATGTTTCGGAGTCACCTAGTGCAG”, the binding signal was 12200 fluorescence intensity (a.u.). In the case of “ACTTTGTCACTTGACTTATTCTCTGGCCGTGCGTATAAATCGGAGTCACCTAGTGCAG”, the binding signal is reported as 8150 fluorescence intensity (a.u.). For “CAATTTTAGTTCAATCTTGGGTGTTTTCGCATGGTTCTCTCGGAGTCACCTAGTGCAG”, the binding signal was 8180 fluorescence intensity (a.u.). In the case of “CTCCTCTCTCTCTCAGCTCACCACACCTCGAGTCGCCGCCCGGAGTCACCTAGTGCAG”, the binding signal is reported as 8180 fluorescence intensity (a.u.). With “CCCCATCCATTGCAACGGCAACATACACACACCACCACCACGGAGTCACCTAGTGCAG” the binding signal was 8350 fluorescence intensity (a.u.). In the case of “CTGTATCCATCCCTAAATATTTGACGCCGTTGACTTTTCTCGGAGTCACCTAGTGCAG”, the binding signal is reported as 25600 fluorescence intensity (a.u.). For “TGTTTATCTATTTTGTGTTGGTATTATTATTTCTTGTATACGGAGTCACCTAGTGCAG”, the binding signal was 8850 fluorescence intensity (a.u.). For “GACTATAGAGGCTTTGTTTGTTTGGGGTGTGTTTTTGTCTCGGAGTCACCTAGTGCAG”, the binding signal was 17200 fluorescence intensity (a.u.). For “CATCCGTATGATTCGACTTTTTTTTCACGTTGATTTTATACGGAGTCACCTAGTGCAG”, the binding signal was 9050 fluorescence intensity (a.u.). For “CTAAATGTTTGACACCGTTGACTTTTTTAAATATGTTTGACGGAGTCACCTAGTGCAG”, the binding signal was 23300 fluorescence intensity (a.u.). For “CCCCAATGAATCATAGGCTCAACCTGCTCCTGCTGCAACACGGAGTCACCTAGTGCAG”, the binding signal was 8040 fluorescence intensity (a.u.). With “CCGTTTCAAAATGTTTGACACCGTTGACTTTTTAGTACGTCGGAGTCACCTAGTGCAG” the binding signal was 21100 fluorescence intensity (a.u.). With “GGGTGGAGGAGGGGACTTCGGGAGGGCGGTGGCGAGGGCGCGGAGTCACCTAGTGCAG” the binding signal was 16400 fluorescence intensity (a.u.). For “ATGCGGATCTGAGTGGTGGTGGTGGTGGACTGGTGGTTGCCGGAGTCACCTAGTGCAG”, the binding signal was 11000 fluorescence intensity (a.u.). For “ACTGCTGCTGCATCGGCGCCTTCACCAAGATGTCAACGGACGGAGTCACCTAGTGCAG”, the binding signal was 8350 fluorescence intensity (a.u.). With “CGATCTCAGCTGTCACTCACTATGTGGTTCATCTAACTGACGGAGTCACCTAGTGCAG” the binding signal was 9510 fluorescence intensity (a.u.). With “ACTTTGTCCACCCATTTTGTGTTGTCTCGTTGTTTCTATTCGGAGTCACCTAGTGCAG” the binding signal was 17000 fluorescence intensity (a.u.). For “TCGTTATACCTGGTTTTTTTGGTTGAGGGATGTTATTCGACGGAGTCACCTAGTGCAG”, the binding signal was 12500 fluorescence intensity (a.u.). “ACCGCACAGAGAGGGAGGAGGCGGGGAGGACGGTGAGGGGCGGAGTCACCTAGTGCAG” was tested, and the binding signal was 10500 fluorescence intensity (a.u.). For “ACACGATATAGTCATTGCAATTATCACGGATCCAGGTCCTCGGAGTCACCTAGTGCAG”, the binding signal was 8560 fluorescence intensity (a.u.). With “CCGCGGGCTTGGCTTGGCTGGCACCCTCTCCTTCTCGTCTCGGAGTCACCTAGTGCAG” the binding signal was 10300 fluorescence intensity (a.u.). With “CCATGTATCACACTCCGTTCATATATTCCTGGGCTGTATTCGGAGTCACCTAGTGCAG” the binding signal was 8450 fluorescence intensity (a.u.). “CGCCTCCGGCCTCCTCACGCACTGCCGCACCACGTCGCACCGGAGTCACCTAGTGCAG” was tested, and the binding signal was 9020 fluorescence intensity (a.u.).
